Activity calls are given as the source filed them. The calls were made as follows: active = hit-call score of the fitted dose curve at least 0.9, where 1 is the maximum; inactive = score below 0.9.

From PubChem BioAssay (EPA / NIEHS) come the findings set out here.

System in one experiment: not listed separately
Briefly: ATG_M_06_CIS: Attagene CIS-FACTORIAL HepG2 Assay for M06 Transcription Factor (Internal Marker) (AID 2282950). The conditions noted are these: HepG2 Attagene CIS-FACTORIAL M06 internal marker reporter; actives raise or lower the signal. The gist of the method: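 Fluorescence-labelled RT-PCR products from cis-promoter reporter units, cut with HpaI and resolved by capillary electrophoresis, give the signal. Cells are human HepG2, dosed for 24 h. Serves as background control, fitted relative to DMSO.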
For the compound `CCCCCCCCCCBr`, the compound was called inactive.

For the compound `O=C(NC(=O)c1c(F)cccc1F)Nc1cc(Cl)c(Oc2ncc(C(F)(F)F)cc2Cl)c(Cl)c1`, the compound was called inactive.

Take `C=C(C)[C@@H]1CC=C(C=O)CC1`: the compound was classed as inactive.

As for `N#Cc1ccc(Cl)cc1`, the result was inactive.

For the compound `C[N+](C)(C)Cc1ccccc1`, the compound was called inactive.

Turning to `O=C1C=CC(=O)c2ccccc21`, the compound was classed as inactive.

Turning to `CC(O)(CS(=O)(=O)c1ccc(F)cc1)C(=O)Nc1ccc(C#N)c(C(F)(F)F)c1` (stereo not given), the compound was called inactive.

As for `CCOC(=O)CC(=O)CCl`, the call was inactive.

With `O=C(NC(=O)c1c(F)cccc1F)Nc1cc(Cl)c(OC(F)(F)C(F)C(F)(F)F)cc1Cl` (stereo not given), the compound was classed as inactive.

For `C=CC(=O)NC(C)(C)CC(C)=O`, the result was inactive.

Turning to `CC(C)CP(=S)(S)CC(C)C`, the compound was called inactive.

Consider `Cc1cc(C(F)(C(F)(F)F)C(F)(F)F)ccc1NC(=O)c1cccc(I)c1C(=O)NC(C)(C)CS(C)(=O)=O`, for which the outcome was inactive.

Take `O=S1OC[C@@H]2[C@H](CO1)[C@]1(Cl)C(Cl)=C(Cl)[C@@]2(Cl)C1(Cl)Cl` (stereo not given in full): the compound was called inactive.

As for `CC1(C)[C@H](/C=C2\CCSC2=O)[C@@H]1C(=O)OCc1coc(Cc2ccccc2)c1`, the outcome was inactive.

Take `c1csc(-c2ccc(-c3cccs3)s2)c1`: the result was inactive.

For the compound `C1CCC(C2CCCCC2)CC1`, the outcome was inactive.

Turning to `NC(=O)c1ccc(N)nc1`, the compound was called inactive.

Regarding `C=CC(=O)[O][Sn]([CH2]CCC)([CH2]CCC)[CH2]CCC`, the compound was classed as inactive.

Consider `O=S(=O)(C(Cl)(Cl)Cl)C(Cl)(Cl)Cl`, for which the compound was classed as inactive.

With `COC(=O)c1cc(Oc2ccc(Cl)cc2Cl)ccc1[N+](=O)[O-]`, the call was inactive.

Turning to `CC(C)(c1ccc(O)c(-c2ccccc2)c1)c1ccc(O)c(-c2ccccc2)c1`, the compound was called inactive.

Take `Clc1cc(C(Cl)(Cl)Cl)cnc1Cl`: the result was inactive.

As to `CCOC(=O)OC1=C(c2cc(C)ccc2C)C(=O)NC12CCC(OC)CC2` (stereo not given), the outcome was inactive.

Consider `CCCSP(=S)(OCC)Oc1ccc(SC)cc1` (stereo not given), for which the compound was called inactive.

On to `CN(C1CCCCC1)C1CCCCC1`, for which the call was inactive.

Turning to `ClCCN1CCOCC1`, the result was inactive.

Consider `O=C(Nc1ccc(Br)cc1)c1cc(Br)cc(Br)c1O`, for which the compound was classed as inactive.

Take `O=[N+]([O-])c1ccc(Cl)c([N+](=O)[O-])c1`: the call was inactive.

As to `CC(=Cc1ccccc1)[N+](=O)[O-]`, the compound was classed as inactive.

With `CCOc1ccc(N)cc1`, the call was inactive.

For a further experiment, the target named is Hypoxia-inducible factor 1-alpha (Homo sapiens) (UniProt Q16665). The experiment can be described thus: ATG_HIF1a_CIS: Attagene CIS-FACTORIAL HepG2 Assay for human Hypoxia Inducible Factor 1 (HIF1A) (AID 2282951). The conditions noted are these: HepG2 Attagene cis-factorial HIF1a reporter transcription; actives raise or lower the signal. The method, boiled down: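 HepG2 cells transiently transfected with multiplexed cis-promoter reporter units; reporter mRNA read 24 h after dosing by RT-PCR, 6-FAM primer-extension labelling, HpaI digestion and capillary electrophoresis. Bidirectional fit versus DMSO baseline.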
Chain of Hypoxia-inducible factor 1-alpha (Homo sapiens) (Q16665 whole entry, looked up): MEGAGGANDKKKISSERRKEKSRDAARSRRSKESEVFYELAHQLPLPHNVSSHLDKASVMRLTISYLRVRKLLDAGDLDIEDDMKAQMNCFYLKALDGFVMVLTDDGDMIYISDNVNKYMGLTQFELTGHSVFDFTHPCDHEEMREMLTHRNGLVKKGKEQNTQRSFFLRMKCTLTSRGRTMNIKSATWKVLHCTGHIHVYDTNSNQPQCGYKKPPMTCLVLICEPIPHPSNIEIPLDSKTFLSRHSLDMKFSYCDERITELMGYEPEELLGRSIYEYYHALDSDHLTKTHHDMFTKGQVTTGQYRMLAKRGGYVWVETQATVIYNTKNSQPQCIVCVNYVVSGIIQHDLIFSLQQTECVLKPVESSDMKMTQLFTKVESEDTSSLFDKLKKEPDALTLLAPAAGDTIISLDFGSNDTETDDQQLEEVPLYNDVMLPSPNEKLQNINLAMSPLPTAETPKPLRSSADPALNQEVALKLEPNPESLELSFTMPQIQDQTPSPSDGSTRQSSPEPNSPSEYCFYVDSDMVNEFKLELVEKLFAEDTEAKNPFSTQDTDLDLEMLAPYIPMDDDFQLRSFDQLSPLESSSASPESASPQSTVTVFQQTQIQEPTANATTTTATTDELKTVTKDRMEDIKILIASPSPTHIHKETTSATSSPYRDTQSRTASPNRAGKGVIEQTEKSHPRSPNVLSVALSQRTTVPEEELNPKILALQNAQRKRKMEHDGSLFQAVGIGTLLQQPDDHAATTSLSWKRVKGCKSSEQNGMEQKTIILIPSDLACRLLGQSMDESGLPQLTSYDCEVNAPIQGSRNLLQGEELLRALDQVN
As to `CCCCCCCCCCBr`, the result was inactive.

Take `N#CCCC(Br)(C#N)CBr` (stereo not given): the result was inactive.

As to `O=C(NC(=O)c1c(F)cccc1F)Nc1cc(Cl)c(Oc2ncc(C(F)(F)F)cc2Cl)c(Cl)c1`, the outcome was inactive.

`C=C(C)[C@@H]1CC=C(C=O)CC1`: the result was inactive.

In general, AC50 refers to the concentration giving half of the maximal activity seen. For `Cc1cc(SCc2sc(-c3ccc(C(F)(F)F)c(F)c3)nc2C)ccc1OCC(=O)O`, the concentration at half-maximal activity (AC50) is 17.2 µM (active).

On to `ClCc1ccccc1CCl`, for which the call was inactive.

As to `N#Cc1ccc(Cl)cc1`, the compound was classed as inactive.

On to `C[N+](C)(C)Cc1ccccc1`, for which the result was inactive.

In the case of `O=C1C=CC(=O)c2ccccc21`, the compound was called inactive.

As for `CC(O)(CS(=O)(=O)c1ccc(F)cc1)C(=O)Nc1ccc(C#N)c(C(F)(F)F)c1` (stereo not given), the result was inactive.

For the compound `CCOC(=O)CC(=O)CCl`, the compound was classed as inactive.

For `O=C(NC(=O)c1c(F)cccc1F)Nc1cc(Cl)c(OC(F)(F)C(F)C(F)(F)F)cc1Cl` (stereo not given), the compound was classed as inactive.

With `C=CC(=O)NC(C)(C)CC(C)=O`, the compound was called inactive.

For the compound `CC(C)CP(=S)(S)CC(C)C`, the call was inactive.

With `Cc1cc(C(F)(C(F)(F)F)C(F)(F)F)ccc1NC(=O)c1cccc(I)c1C(=O)NC(C)(C)CS(C)(=O)=O`, the call was inactive.

`O=S1OC[C@@H]2[C@H](CO1)[C@]1(Cl)C(Cl)=C(Cl)[C@@]2(Cl)C1(Cl)Cl` (stereo not given in full): the compound was classed as inactive.

For `CC1(C)[C@H](/C=C2\CCSC2=O)[C@@H]1C(=O)OCc1coc(Cc2ccccc2)c1`, the AC50 is 12.9 µM (active).

Regarding `CNC(=O)CSP(=O)(OC)OC`, the compound was called inactive.

For the compound `c1csc(-c2ccc(-c3cccs3)s2)c1`, the AC50 is 3.28 µM (active).

With `C1CCC(C2CCCCC2)CC1`, the call was inactive.

For the compound `NC(=O)c1ccc(N)nc1`, the compound was called inactive.

On to `CC(F)(F)CC(F)(F)F`, for which the outcome was inactive.

`C=CC(=O)[O][Sn]([CH2]CCC)([CH2]CCC)[CH2]CCC`: the compound was called inactive.

For `O=S(=O)(C(Cl)(Cl)Cl)C(Cl)(Cl)Cl`, the outcome was inactive.

On to `COC(=O)c1cc(Oc2ccc(Cl)cc2Cl)ccc1[N+](=O)[O-]`, for which the AC50 is 21.3 µM (active).

On to `CC(C)(c1ccc(O)c(-c2ccccc2)c1)c1ccc(O)c(-c2ccccc2)c1`, for which the compound was classed as inactive.

Regarding `Clc1cc(C(Cl)(Cl)Cl)cnc1Cl`, the AC50 was 9 µM (active).

`CCOC(=O)OC1=C(c2cc(C)ccc2C)C(=O)NC12CCC(OC)CC2` (stereo not given): the outcome was inactive.

Consider `CCCSP(=S)(OCC)Oc1ccc(SC)cc1` (stereo not given), for which the compound was called inactive.

In the case of `CN(C1CCCCC1)C1CCCCC1`, the result was inactive.
